Hit rate of the full screen: of about 310,000 compounds, about 2,200 (0.71%) showed an effect of 50% or more. Effects have a minus sign here. What follows is part of a selection rich in strong results, with near analogues and random picks from the rest.
biological target: human ether-à-go-go-related gene (hERG) potassium channel (human, UniProt Q12809); test: primary screen, population patch clamp on CHO cells stably expressing hERG; higher = less effect of the substance
Sequence (Q12809 whole entry, looked up): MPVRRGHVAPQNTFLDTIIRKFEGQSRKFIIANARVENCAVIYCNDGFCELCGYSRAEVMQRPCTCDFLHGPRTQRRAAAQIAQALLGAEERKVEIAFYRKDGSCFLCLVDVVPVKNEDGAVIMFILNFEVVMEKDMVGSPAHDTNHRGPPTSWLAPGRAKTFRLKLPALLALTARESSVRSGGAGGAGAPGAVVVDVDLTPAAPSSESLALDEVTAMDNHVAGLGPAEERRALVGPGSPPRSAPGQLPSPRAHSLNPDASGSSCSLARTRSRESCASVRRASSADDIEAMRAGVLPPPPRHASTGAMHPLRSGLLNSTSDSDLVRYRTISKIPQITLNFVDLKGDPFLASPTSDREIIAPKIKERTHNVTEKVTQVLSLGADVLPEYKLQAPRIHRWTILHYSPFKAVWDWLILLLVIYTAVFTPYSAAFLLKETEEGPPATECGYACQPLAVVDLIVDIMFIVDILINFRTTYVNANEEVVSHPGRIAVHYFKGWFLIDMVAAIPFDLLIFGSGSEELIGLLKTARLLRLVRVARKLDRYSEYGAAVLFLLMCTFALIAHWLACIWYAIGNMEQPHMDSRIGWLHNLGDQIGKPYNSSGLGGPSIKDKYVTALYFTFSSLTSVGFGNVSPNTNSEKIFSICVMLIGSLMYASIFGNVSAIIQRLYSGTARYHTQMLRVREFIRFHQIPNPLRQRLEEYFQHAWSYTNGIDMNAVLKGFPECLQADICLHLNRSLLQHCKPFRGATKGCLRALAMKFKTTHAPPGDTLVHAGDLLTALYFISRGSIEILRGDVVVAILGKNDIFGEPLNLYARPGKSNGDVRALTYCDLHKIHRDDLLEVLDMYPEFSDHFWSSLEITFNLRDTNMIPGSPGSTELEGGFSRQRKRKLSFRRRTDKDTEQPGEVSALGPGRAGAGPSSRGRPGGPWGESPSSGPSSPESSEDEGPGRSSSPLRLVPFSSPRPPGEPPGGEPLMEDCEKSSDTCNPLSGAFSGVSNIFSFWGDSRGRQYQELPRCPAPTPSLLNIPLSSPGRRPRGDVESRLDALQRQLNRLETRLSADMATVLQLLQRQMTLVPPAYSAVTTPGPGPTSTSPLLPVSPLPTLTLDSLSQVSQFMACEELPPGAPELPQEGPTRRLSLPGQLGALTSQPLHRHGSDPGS

Structure (SMILES)	hERG current change (%, negative = inhibition) at 1uM [%]
Cc1ccc(NC(=O)CSCC(=O)Nc2ccc(S(=O)(=O)N3CCOCC3)cc2)cc1	11.4
C/C=C(\C)C(=O)OC1c2c(ccc3ccc(=O)oc23)OC(C)(C)C1OC(C)=O (stereo not drawn)	-54.7
Cc1cccn2c(=O)c3cc(C(=O)NCc4ccco4)c(=N)n(CCc4ccccc4)c3nc12	-82.2
CCN1C(=S)SC(=O)C1=C1C=C(C)N(Cc2ccco2)C(C)=C1	1.56
O=C(NC1CCCN(Cc2ccc(Cl)cc2)C1)c1c(F)cccc1F (stereo not drawn)	17.1
COc1cc(/C=C(\C#N)C(=O)Nc2ccccc2F)ccc1OCCN1CCOCC1	-25.6
CCCCOC(=O)c1ccc(OC(=O)c2cccnc2)cc1	5.73
Cc1[nH]c2ccccc2c1C(=O)CSc1nc2cc(S(=O)(=O)N3CCCCC3)ccc2o1	9.62
S=C(c1ccc(-c2ccccc2)cc1)N1CCOCC1	7.87
Cc1ccn2c(=O)nc(SCC(=O)NC3CCCCC3)nc2c1	2.62
COc1ccc(N2CCN(Cc3oc(CO)cc(=O)c3O)CC2)cc1	2.29
Cc1cccc(NC(=O)NC2(C(=O)NCc3ccco3)CCCCC2)c1	2.75
O=C(CCC1CCN(C(=O)c2ccco2)CC1)NCc1ccc(F)cc1	-62
O=C(CCCC(=O)c1ccc(F)cc1)c1ccc(F)cc1	5.62
CC1(C)Cc2c(cnn2-c2ccccc2)C(NC(=O)CCc2ccc(=O)[nH]n2)C1 (stereo not drawn)	8.83
CCNC(=O)C1(c2ccccc2)CCCC1	5.42
CCN1CCCC1CNc1ncnc2c1[nH]c1ccc(Cl)cc12 (stereo not drawn)	-85.5
O=c1cc(CN2CCN(Cc3ccccc3)CC2)c2cc(O)ccc2o1	-39.4
CCN(CC)CCCNC(=O)c1c(O)c2ccccc2n(Cc2ccccc2)c1=O.Cl	-12.3

Structure (SMILES)	hERG current change (%, negative = inhibition) at 1uM [%]
CCC(=O)Nc1cccc(C(=O)Nc2nccs2)c1	8.98
CCOC(=O)N1CCN(C(=O)C2CCCN(Cc3nc(-c4ccc(Cl)cc4)oc3C)C2)CC1 (stereo not drawn)	-57.7
CC1(C)CC(=O)C(C2c3ccccc3S(=O)(=O)c3ccccc32)C(=O)C1	16.3
O=C(CSCc1ccccc1)N/N=C/c1cc2c(cc1Br)OCO2	8.61
COc1ccc(N2CCN(CCCNC(=O)c3ccc(CS(=O)(=O)c4ccc(Cl)cc4)o3)CC2)cc1	-71.2
CCOC(=O)C1(Cc2cccc(OC)c2)CCN(Cc2ccc(OC)c(O)c2)CC1	-16.9
COc1ccc(-c2[nH]ncc2CN2CCC(C(=O)c3ccc(F)cc3)CC2)cc1	-70.5
Cc1cccc(NC(=S)Nn2cnnc2)c1C	10.9
Cc1nc2ccccc2c(=O)n1-c1ccc([N+](=O)[O-])cc1	11.2
COc1cccc(OCC(O)CN2CCN(C(c3ccccc3)c3ccccc3)CC2)c1.Cl (stereo not drawn)	3.72
CCNC1=C(Cl)C(=O)c2ccccc2C1=O	14.3
Cn1c(=O)c2c(ncn2CC(=O)N2CCN(c3ccccc3)CC2)n(C)c1=O	8.13
Cc1cc([N+](=O)[O-])ccc1NC(=O)Nc1ccccc1F	13
N#Cc1nc(COc2cccc(Cl)c2)oc1NCc1ccncc1	-53.8
CCOc1ccccc1CN1CCN(Cc2[nH]c3ccccc3c2C)CC1CCO (stereo not drawn)	-13
CCC(C)n1c(=N)c(C#N)cc2c(=O)n3cccc(C)c3nc21 (stereo not drawn)	-16.6
COc1ccc(NC(=O)CN2CCCN(S(=O)(=O)c3ccc(F)cc3)CC2)c(OC)c1	-8.18
COc1ccc(Cc2n[nH]c(=S)n2NC(=O)Nc2ccc(Cl)c(Cl)c2)cc1	10.2
O=C(c1ccco1)N1CCN(Cc2cc(=O)c(OCc3ccc([N+](=O)[O-])cc3)co2)CC1	-29.4

Structure (SMILES)	hERG current change (%, negative = inhibition) at 1uM [%]
Cc1ccc(-n2nc(C)c3c2OC(N)=C(C#N)C3c2cccs2)cc1 (stereo not drawn)	9.08
O=C(CCN1C(=O)c2ccccc2C1=O)NC(=S)Nc1ccccc1Cl	5.29
CCN1CCc2c(sc(NC(=O)c3ccc(C(=O)c4ccccc4)cc3)c2C(N)=O)C1.Cl	-7.72
O=C(C1CCCN(S(=O)(=O)c2ccccc2)C1)N1CCN(c2ccc(F)cc2)CC1 (stereo not drawn)	-62.4
COc1ccc(C(=O)NC2CC2)cc1OC1CCN(Cc2ccc(F)c(F)c2)CC1	-70.2
CC12CCC(=O)N1C(C(=O)Nc1cccc(S(=O)(=O)N3CCCCCC3)c1)CS2 (stereo not drawn)	-29.7
CCCCn1c(N)c(N(CC(C)C)C(=O)c2cccc(S(=O)(=O)N3CCCCCC3)c2)c(=O)[nH]c1=O	4.52
Cc1ccc(Cn2c(N3CCCCCC3)nc3c2c(=O)[nH]c(=O)n3C)cc1	2.45
O=C(NCc1ccccc1)c1onc(CSc2ccc(F)cc2)c1C(=O)NCCCN1CCOCC1	-54.9
N#CNC(N)=Nc1cccc(Cl)c1	16.4
Nc1nc(N2CCCCC2)nc(N(c2ccccc2)c2ccccc2)n1	15.2
N/C(Cc1ccc([N+](=O)[O-])cc1)=N\OC(=O)c1ccc2ccccc2c1	4.74
Cl.O=C(c1ccco1)N(CCCN1CCOCC1)c1nc(-c2ccc(Cl)cc2)cs1	-5.41
N#Cc1ccc(NC(=O)COC(=O)CSc2nnc(-c3ccc(Cl)cc3)o2)cc1	6.91
CCN(CC)c1ccc(CNc2nc3ccccc3n2CCN2CCOCC2)cc1	-76.1
CC1CCN(CCc2nc3cc(NC(=O)COc4ccccc4)ccc3n2C)CC1	-33.9
CC(C)CCNC(=O)C12CN(Cc3ccccc3)CC1C(c1cccc([N+](=O)[O-])c1)=NO2 (stereo not drawn)	9.69
Cc1cc(Cl)c2oc(C(=O)N3CCN(c4cccc(C)n4)CC3)c(C)c2c1	14
COc1ccc(S(=O)(=O)N2CCN(CC(=O)Nc3cccc(F)c3)CC2)cc1	-8.66

— publication PMC4336329 (PLoS ONE, 2015)
